# Assay results taken from PubChem BioAssay.
# Inconclusive results are not listed. Calls of active or inactive are those of the source.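 How the source made its calls, unless noted: active means percent response above a set limit, the screen-wide mean plus 3 SD (cut at about 130% in these data); inactive means the rest.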
# What was measured:
# [1] = rapamycin-like changes in RPL19A-GFP expression – cell-based, S. cerevisiae, multiplex flow cytometry, primary screen (AID 1862; in the data active means percent of DMSO control GFP below about 86%;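 further: lower values mimic rapamycin by blocking the RPL19A rise seen in DMSO cells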); details: S. cerevisiae RPL19A-GFP strain, flow cytometry fluorescence, 3 h; at 10 µM; stronger effect = lower value
# [2] = TOR pathway GLN3 branch reporter MEP2-GFP changes – S. cerevisiae, multiplex flow cytometry, primary screen (AID 1867;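 active means GFP response, as percent of the DMSO control, above the screen-wide mean plus 3 SD, about 139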;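 further: median GFP channel fluorescence of barcode-gated MEP2-GFP cells measured by flow cytometry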); details: S. cerevisiae MEP2-GFP strain, 3 h, at 10 µM, stronger effect = higher value, 100% means same as DMSO wells
# [3] = TOR pathway RTG branch CIT2 reporter changes – S. cerevisiae, GFP fusion, multiplex flow cytometry, primary screen (AID 1870);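 further: barcoded CIT2-GFP strain pooled with four other GFP strains with rapamycin as positive control; median GFP fluorescence per well over plate mean of DMSO wells so 100% = DMSO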; details: S. cerevisiae CIT2-GFP expression, 3 h, at 10 µM, stronger effect = higher value
# [4] = TOR pathway LAP4-GFP level changes – S. cerevisiae, multiplex flow cytometry, primary screen (AID 1873;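 active means GFP signal, as percent of the solvent control, above the screen mean plus 3 SD, about 149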); details: S. cerevisiae LAP4-GFP expression, 3 h, at 10 µM, stronger effect = higher value
# [5] = yeast AGP1-GFP level changes, GLN3 branch – cell-based, multiplex flow cytometry, S. cerevisiae, primary screen (AID 1887;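 active means GFP signal above the screen-wide mean plus 3 SD, that is over about 124.5% of the solvent control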;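 further: AGP1-GFP fusion strain of S. cerevisiae within a five-strain barcoded multiplex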); details: 3 h, at 10 µM, stronger effect = higher value
# [6] = reduced mouse 2C T cell binding to pMHC/ICAM-1 vesicles – MLPCN validation set, flow cytometry, LFA-1/ICAM-1 modulator project, pilot screen (AID 2523;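 active means response below a set limit, under 55% cells CD8-positive and vesicle-bound, and CD8 cells' 90th-percentile brightness under 279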;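 on vesicle binding response: mean PE anti-B7-1 fluorescence of CD8+ cells relative to row control; 100% = QL9-loaded vesicles with DMSO vehicle in the same plate row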); details: 2C mouse CD8+ T cells, at 7 µM, stronger effect = lower value; double positive events: measured here: CD8+/vesicle+ event percentage
# [7] = molecular target: Integrin beta-1 (Homo sapiens) + Integrin alpha-4 (Homo sapiens) (UniProt P13612+P05556); test: alpha4beta1 integrin LIBS antibody binding reduction – U937 cells, HUTS-21 mAb, flow cytometry, validation set, VLA-4 allosteric modulator project, pilot screen (AID 2674;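 active means inhibition above 50%, about 3 SD of the validation set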;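 further: antibody binding induced by the VLA-4 ligand LDV present at three times its Kd; 0% = LDV ligand with antibody and no compound and 100% = antibody without LDV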); details: HUTS-21 LIBS mAb binding, at 6.7 µM, stronger effect = higher value, binding induced by LDV ligand
# Integrin beta-1 (Homo sapiens) + Integrin alpha-4 (Homo sapiens), sequence (P05556 whole entry, looked up): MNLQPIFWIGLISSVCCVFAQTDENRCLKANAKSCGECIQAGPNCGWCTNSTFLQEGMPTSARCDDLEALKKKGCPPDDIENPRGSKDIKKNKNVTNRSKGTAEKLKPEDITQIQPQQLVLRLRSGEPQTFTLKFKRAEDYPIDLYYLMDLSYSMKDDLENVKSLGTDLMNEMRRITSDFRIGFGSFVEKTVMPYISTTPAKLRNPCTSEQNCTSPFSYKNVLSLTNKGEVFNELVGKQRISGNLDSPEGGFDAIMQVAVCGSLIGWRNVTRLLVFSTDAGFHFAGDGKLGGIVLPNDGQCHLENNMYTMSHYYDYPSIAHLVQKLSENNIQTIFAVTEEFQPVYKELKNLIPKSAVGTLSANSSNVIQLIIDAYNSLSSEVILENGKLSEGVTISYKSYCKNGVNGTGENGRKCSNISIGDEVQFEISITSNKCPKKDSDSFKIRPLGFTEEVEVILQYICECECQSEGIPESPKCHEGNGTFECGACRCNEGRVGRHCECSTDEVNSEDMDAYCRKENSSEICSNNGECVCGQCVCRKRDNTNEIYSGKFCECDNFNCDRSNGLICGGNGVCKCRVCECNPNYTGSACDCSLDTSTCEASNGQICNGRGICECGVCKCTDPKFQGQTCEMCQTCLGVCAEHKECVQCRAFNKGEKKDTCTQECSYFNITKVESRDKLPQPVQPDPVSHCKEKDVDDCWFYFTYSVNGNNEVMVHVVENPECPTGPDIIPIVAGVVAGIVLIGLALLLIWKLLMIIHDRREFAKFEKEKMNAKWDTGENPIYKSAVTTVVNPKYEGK
# Integrin beta-1 (Homo sapiens) + Integrin alpha-4 (Homo sapiens), sequence (P13612 whole entry, looked up): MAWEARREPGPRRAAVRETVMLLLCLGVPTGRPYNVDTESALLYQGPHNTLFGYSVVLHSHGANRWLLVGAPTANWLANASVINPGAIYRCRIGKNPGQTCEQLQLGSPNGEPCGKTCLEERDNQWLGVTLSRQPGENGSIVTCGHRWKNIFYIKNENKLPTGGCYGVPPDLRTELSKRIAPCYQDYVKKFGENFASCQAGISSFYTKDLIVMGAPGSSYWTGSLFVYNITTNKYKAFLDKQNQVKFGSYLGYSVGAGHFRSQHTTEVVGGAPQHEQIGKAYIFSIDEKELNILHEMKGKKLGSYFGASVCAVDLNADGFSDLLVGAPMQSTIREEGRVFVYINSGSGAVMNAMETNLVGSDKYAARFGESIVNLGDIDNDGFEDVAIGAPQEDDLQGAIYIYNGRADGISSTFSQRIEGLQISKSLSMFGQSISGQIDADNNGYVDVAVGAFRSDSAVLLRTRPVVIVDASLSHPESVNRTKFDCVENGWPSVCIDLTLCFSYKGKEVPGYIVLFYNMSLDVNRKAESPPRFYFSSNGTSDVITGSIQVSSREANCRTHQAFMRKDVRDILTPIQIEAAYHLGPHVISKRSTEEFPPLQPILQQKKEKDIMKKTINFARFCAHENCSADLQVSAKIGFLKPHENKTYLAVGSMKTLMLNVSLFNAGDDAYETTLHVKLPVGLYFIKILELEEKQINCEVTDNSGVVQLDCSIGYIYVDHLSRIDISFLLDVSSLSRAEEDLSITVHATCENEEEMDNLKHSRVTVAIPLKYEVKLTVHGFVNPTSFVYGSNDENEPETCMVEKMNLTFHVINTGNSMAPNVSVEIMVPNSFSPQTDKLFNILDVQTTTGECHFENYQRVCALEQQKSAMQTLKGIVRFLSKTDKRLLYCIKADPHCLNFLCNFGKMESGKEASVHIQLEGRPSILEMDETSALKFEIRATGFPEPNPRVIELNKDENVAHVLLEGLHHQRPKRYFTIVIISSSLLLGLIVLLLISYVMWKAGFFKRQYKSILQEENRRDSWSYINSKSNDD
# [8] = calorie-restriction mimetic ROS inhibitors, yeast – validation compound set, pilot screen (AID 2706;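 active means superoxide response below 65% of plate, a cut near 3 SD across the whole screen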;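 further: yeast exposed to compound for one week at 30 degrees C before staining; 100% = mean of all compound wells on the same plate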); details: S. cerevisiae aging, superoxide DHE fluorescence; at 10 µM, stronger effect = lower value
# [9] = molecular target: Beta-adrenergic receptor kinase 1 (Homo sapiens) (UniProt P25098); test: GRK2 binders displacing RNA aptamer, biochemical, validation, human GRK2, bead flow cytometry (AID 488806;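 active means aptamer binding inhibition above 30%, about 3 SD of noise from non-fluorescent compounds; inactive means inhibition at or below 30%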); details: bead-bound GRK2, FAM-aptamer displacement, at 10 µM, stronger effect = higher value
# Beta-adrenergic receptor kinase 1 (Homo sapiens), sequence (P25098 whole entry, looked up): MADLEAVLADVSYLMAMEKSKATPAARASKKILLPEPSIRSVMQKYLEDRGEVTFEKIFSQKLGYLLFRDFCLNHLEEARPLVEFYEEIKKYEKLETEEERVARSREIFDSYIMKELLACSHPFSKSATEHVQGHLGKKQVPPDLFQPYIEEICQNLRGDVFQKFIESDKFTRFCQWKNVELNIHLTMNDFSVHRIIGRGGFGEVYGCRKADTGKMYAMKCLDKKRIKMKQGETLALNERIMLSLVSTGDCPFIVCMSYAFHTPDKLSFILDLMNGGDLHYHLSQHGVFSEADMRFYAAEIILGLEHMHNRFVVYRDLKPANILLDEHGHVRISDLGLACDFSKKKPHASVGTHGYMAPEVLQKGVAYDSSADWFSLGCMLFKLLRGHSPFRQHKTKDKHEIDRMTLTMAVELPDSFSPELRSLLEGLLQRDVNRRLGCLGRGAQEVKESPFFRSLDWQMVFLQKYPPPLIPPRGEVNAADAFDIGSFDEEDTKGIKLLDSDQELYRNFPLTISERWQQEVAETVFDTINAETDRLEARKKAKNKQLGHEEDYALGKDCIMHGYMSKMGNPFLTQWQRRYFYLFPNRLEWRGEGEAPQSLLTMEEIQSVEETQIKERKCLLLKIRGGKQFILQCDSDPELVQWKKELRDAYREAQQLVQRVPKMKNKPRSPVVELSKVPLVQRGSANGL
# [10] = molecular target: Beta-2 adrenergic receptor (Homo sapiens) (UniProt P07550); test: agonist-induced loss of surface beta2AR – cell-based, FAP fluorogen, flow cytometry, validation set, pilot screen (AID 504459;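 active means percent response above 42, roughly 3 SD of non-fluorescent test compounds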;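 further: agonist-driven loss of surface beta2AR via internalization measured by FAP dye flow cytometry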); details: Am2.2-beta2AR cells, at 10 µM, stronger effect = higher value
# Beta-2 adrenergic receptor (Homo sapiens), sequence (P07550 whole entry, looked up): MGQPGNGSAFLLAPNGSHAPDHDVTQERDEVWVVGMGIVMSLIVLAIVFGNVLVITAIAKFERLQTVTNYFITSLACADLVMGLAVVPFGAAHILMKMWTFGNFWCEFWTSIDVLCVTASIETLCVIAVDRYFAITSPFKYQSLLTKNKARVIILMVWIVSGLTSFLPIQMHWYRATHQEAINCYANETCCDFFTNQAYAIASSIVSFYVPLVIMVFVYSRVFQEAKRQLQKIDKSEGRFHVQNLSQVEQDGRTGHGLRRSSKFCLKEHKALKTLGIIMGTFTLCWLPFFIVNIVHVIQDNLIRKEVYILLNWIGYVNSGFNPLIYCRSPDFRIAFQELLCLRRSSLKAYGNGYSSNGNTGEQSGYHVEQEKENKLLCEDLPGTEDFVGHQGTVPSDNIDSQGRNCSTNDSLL
# [11] = molecular target: AP-2 complex subunit beta (Homo sapiens) (UniProt P63010); test: beta-arrestin/AP2 interaction blockers – biochemical, validation set, GST-AP2 beads, flow cytometry, pilot screen (AID 504541;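 active means inhibition above 54%, about 3 SD of non-fluorescent compounds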;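 further: AP2 carries R879A mutation and is captured from E. coli lysate; bead-bound FITC arrestin peptide fluorescence measuring arrestin peptide binding to AP2; 0% = DMSO wells and 100% = excess unlabeled arrestin peptide control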); details: FITC arrestin peptide, at 10 µM, stronger effect = higher value, AP2 beta2 appendage fragment, R879A mutant
# AP-2 complex subunit beta (Homo sapiens), sequence (P63010 whole entry, looked up, the tested form may be a part, one chain of several): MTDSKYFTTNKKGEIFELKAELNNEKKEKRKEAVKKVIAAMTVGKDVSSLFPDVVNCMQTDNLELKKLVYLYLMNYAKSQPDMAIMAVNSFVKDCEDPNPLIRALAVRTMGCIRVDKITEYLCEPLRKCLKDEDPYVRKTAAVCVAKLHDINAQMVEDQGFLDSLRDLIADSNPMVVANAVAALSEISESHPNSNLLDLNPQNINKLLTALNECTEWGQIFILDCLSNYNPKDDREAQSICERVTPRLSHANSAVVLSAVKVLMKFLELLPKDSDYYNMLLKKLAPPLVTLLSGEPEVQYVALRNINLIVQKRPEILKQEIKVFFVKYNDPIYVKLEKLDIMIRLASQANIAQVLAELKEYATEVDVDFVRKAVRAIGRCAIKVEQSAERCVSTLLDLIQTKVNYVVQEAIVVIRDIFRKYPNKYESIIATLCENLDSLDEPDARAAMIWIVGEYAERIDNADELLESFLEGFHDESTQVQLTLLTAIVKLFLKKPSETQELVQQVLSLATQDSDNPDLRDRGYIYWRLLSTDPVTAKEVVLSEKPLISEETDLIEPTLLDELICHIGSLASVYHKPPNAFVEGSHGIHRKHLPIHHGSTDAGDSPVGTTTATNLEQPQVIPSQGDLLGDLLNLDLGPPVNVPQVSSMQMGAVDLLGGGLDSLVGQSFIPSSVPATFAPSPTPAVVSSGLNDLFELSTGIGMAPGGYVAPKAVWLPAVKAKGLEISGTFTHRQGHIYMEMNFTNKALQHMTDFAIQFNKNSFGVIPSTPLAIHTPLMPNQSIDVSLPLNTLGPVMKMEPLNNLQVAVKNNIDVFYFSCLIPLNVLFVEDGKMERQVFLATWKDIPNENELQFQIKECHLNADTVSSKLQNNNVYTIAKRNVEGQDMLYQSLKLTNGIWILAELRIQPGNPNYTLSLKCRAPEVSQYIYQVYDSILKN
# [12] = cytosolic pH regulators acting via V-ATPase – S. cerevisiae, pHLuorin, HTS validation (AID 504600; in the data active means response above about 15%;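 further: plate controls were DMSO for no effect and reference compound for full effect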); details: V-ATPase proton transport, at 10 µM, stronger effect = higher value
# [13] = test system: anti-desmoglein-3 scFv antibody binding to human DSG3; test: blockers of pathogenic pemphigus antibody–desmoglein-3 binding – biochemical, validation compound set, bead-based, flow cytometry, pilot screen (AID 588368;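 active means binding below the plate cutoff, the plate median minus 3 SD, with a reading above zero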;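 further: signal is the median channel fluorescence of bead-bound GFP antibody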); details: Protein G beads, DSG3-Fc, scFv-GFP binding, at 10 µM, stronger effect = lower value
# [14] = Nile Red efflux blockade in pump-expressing yeast – validation compound set, multiplex, phenotypic, pilot screen (AID 588506;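 active means efflux inhibition above 0.42, the validation set average plus 4 SD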;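 further: Nile Red retained in cells so higher fluorescence means more efflux inhibition; 0 = negative control wells and 1 = enniatin B 25 µM full block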); details: S. cerevisiae pump-expressing triplex, Nile Red efflux flow cytometry; at 10 µM; stronger effect = higher value; the pumps come from Candida albicans
# [15] = molecular target: ATP-binding cassette sub-family B member 6 (Homo sapiens) (UniProt Q9NP58); test: blockers of ABCB6-driven porphyrin uptake – K562-ABCB6 cells, flow cytometry, validation set, pilot screen (AID 588550;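 active means inhibition above the screen-wide mean plus 3 SD, about 51%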;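 further: 0% = DMSO wells and 100% = benzethonium chloride 70 µM positive control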); details: K562-ABCB6 porphyrin accumulation, 1 h, at 10 µM, stronger effect = higher value
# ATP-binding cassette sub-family B member 6 (Homo sapiens), sequence (Q9NP58 whole entry, looked up): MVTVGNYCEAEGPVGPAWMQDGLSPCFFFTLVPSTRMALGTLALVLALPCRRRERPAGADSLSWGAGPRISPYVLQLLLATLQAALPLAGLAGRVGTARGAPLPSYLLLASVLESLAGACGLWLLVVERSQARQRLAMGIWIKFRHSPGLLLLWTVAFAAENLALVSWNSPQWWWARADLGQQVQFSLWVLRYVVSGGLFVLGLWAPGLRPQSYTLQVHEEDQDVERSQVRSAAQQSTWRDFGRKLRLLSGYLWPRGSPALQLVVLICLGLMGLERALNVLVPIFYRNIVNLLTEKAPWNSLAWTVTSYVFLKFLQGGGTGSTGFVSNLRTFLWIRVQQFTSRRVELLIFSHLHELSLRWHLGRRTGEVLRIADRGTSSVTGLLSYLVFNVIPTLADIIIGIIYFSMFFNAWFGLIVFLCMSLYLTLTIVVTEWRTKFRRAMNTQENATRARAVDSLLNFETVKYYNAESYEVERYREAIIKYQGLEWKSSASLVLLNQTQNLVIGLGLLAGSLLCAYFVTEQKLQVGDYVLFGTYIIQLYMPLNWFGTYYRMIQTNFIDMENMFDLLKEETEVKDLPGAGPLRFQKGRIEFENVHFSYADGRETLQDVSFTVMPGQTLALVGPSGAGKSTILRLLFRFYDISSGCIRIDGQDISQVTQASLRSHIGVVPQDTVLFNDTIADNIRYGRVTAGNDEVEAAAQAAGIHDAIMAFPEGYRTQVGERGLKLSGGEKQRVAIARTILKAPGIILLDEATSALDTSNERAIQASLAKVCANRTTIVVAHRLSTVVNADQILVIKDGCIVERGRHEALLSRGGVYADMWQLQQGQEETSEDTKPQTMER
# [16] = AML differentiation inducers, ER-HoxA9 marrow cells – cell-based, GFP/MAC1 double positive, flow cytometry, validation set, primary screen (AID 588685;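 active means differentiation response of at least 50%, scaled between solvent and reference control, from cells with both markers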;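 further: compound exposure lasts four days before antibody staining and flow analysis; 0% = DMSO wells and 100% = 5 µM fulvestrant positive control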); details: stronger effect = higher value, normalized: vehicle 0, fulvestrant 100
SMILES,percent of DMSO control GFP [1],GFP response vs DMSO [2],percent response of DMSO control [3],GFP response vs DMSO [4],"GFP response, % of DMSO [5]",double positive events [6] [%],inhibition [7],superoxide response (% of plate) [8],aptamer binding inhibition [9],response [10],inhibition [11],response [12],binding (% of control) [13],efflux inhibition (fraction of control) [14],inhibition [15],differentiation response [16],vesicle binding response [6]
CCCCOc1ccc(OCCCN2CCOCC2)cc1,86.5% (inactive),136% (inactive),104% (inactive),86.9% (inactive),95.9% (inactive),56,11.3% (inactive),112% (inactive),3% (inactive),-8.98% (inactive),-2.38% (inactive),1.62% (inactive),106% (inactive),-0.06 (inactive),11% (inactive),4.91% (inactive),–
Cc1ccc2[nH]c3c(c2c1)CN(C(=O)CN1CCSCC1)CC3,100% (inactive),93% (inactive),101% (inactive),102% (inactive),101% (inactive),60.8,-51.3% (inactive),–,0% (inactive),-263% (inactive),-3.3% (inactive),0.82% (inactive),439% (inactive),-0.04 (inactive),–,28.6% (inactive),66.8% (inactive)
CCOC(=O)c1c(C)oc2cc(Br)c(OC(C)C(=O)OCC)cc12 (centres undefined),95% (inactive),119% (inactive),102% (inactive),84.7% (inactive),–,60.7,2.58% (inactive),93% (inactive),7% (inactive),4% (inactive),1.62% (inactive),-3.94% (inactive),101% (inactive),-0.31 (inactive),12% (inactive),-1.64% (inactive),238% (inactive)
O=C1NC2(Nc3ccccc31)C(=O)Nc1ccc(Br)cc12 (centres undefined),91.7% (inactive),127% (inactive),102% (inactive),85.8% (inactive),–,72,-3.24% (inactive),102% (inactive),2% (inactive),-4.23% (inactive),1.97% (inactive),1.05% (inactive),98.7% (inactive),-0.13 (inactive),9% (inactive),0% (inactive),220% (inactive)
Cc1cc(C(C)(C)C)c(O)c(C)c1CC1=NCCN1,103% (inactive),116% (inactive),114% (inactive),94.1% (inactive),–,62.9,-29.4% (inactive),93.7% (inactive),1% (inactive),8.56% (inactive),-0.66% (inactive),0.6% (inactive),106% (inactive),0.34 (inactive),12% (inactive),7.37% (inactive),297% (inactive)
